# Bioassay records: PubChem BioAssay, National Center for Advancing Translational Sciences (NCATS)
# ELG1 DNA repair = ELG1-dependent DNA repair inhibition. HEK293T ELG1-luciferase reporter, luminescence, 16 h; DNA damage induced by 5-fluorouridine. Potency, µM (highest dose often 46.1 µM), without a hit: top-dose activity change, negative = inhibition, actives largely listed as inhibitors. 2.3% of 330,000 active. AID 504467; further: potency means the concentration at half of the fitted maximal effect; nearly all actives have a fitted effect of over 55% in size
#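 Step one: seed 2,000 cells per well. Step two: pin-transfer compound or DMSO alongside 5-fluorouridine. Step three: incubate 16 hr, 37 °C, 5% CO2. Step four: add ONE-Glo, wait 30 min, read luminescence.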
# TDP1 cell CPT = DT40-hTDP1 cell growth loss with CPT. chicken DT40 Tdp1-/-;hTDP1 cells + 20 nM CPT, ATP luminescence, 48 h. Potency, µM (titrated, usually from 46.2 µM), inactives show at the top dose activity change, negative = growth inhibition, usual class: inhibitors. 12% of 420,000 active; further: potency means the concentration at half of the fitted maximal effect; nearly all actives have a fitted effect of over 55% in size
#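 Chicken DT40 Tdp1-/- cells complemented with human TDP1, 400 cells/well, exposed to compounds plus 20 nM camptothecin for at least 48 h at 37 C; viability read as ATP content by CellTiter-Glo luminescence.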
# RORg inh = inhibitors of mouse ROR gamma transcriptional activity; AID 2551; Drosophila S2 Gal4-RORgamma UAS-luciferase reporter, 20 h; Potency, µM (top dose mostly 53.6 µM), for the others: at the top dose activity change, negative = inhibition, actives largely listed as inhibitors; P51450; 5.4% of 310,000 active; further: potency means the concentration at half of the fitted maximal effect; nearly all actives have a fitted effect of over 60% in size
# Target sequence (P51450 whole entry, looked up, the tested form may be a part): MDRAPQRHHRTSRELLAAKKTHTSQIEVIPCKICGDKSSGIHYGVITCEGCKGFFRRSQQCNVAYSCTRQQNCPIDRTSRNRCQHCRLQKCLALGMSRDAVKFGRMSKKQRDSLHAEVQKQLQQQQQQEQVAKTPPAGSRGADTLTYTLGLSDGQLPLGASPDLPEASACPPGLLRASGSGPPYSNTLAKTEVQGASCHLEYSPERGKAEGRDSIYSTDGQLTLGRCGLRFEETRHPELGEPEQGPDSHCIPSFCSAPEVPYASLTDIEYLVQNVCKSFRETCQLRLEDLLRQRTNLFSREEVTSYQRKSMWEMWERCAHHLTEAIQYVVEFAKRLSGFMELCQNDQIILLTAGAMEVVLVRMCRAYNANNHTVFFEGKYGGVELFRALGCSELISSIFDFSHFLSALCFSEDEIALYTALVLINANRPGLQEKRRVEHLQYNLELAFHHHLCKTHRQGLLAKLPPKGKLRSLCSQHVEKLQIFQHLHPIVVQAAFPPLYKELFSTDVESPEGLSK
#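 Schneider cells (Drosophila), stable Gal4 DBD–ROR gamma + UAS-luc; 1 hr cmpd preincubation; Cu2+ induction 700 uM final; 20 hr ambient; luminescence.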
# IL-1B inflam inh = blocks inflammasome-driven IL-1 beta release | THP-1 LPS/ATP IL-1B secretion, AlphaLISA, 16 h; stronger effect = lower value | activity change, % at 57.5 µM | 4.7% of 360,000 active | AID 743279; in the data active means activity change below about -50%; inconclusive means mostly about -30% to -49%
#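 Secreted IL-1B measured by AlphaLISA bead assay after 16 h compound exposure of THP-1 cells; compounds (final up to 57.5 uM) added 1 h before LPS (250 ng/mL) and ATP (1.25 mM) stimulation; lower signal means less secretion.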
# DT40 TDP1 no CPT = qHTS for Inhibitors of human tyrosyl-DNA phosphodiesterase 1 (TDP1): qHTS in cells in absence of CPT; DT40 Tdp1-/- hTDP1 cells, no CPT, ATP luminescence, 48 h; Potency, µM (titrated, usually from 46.2 µM), for the others: top-dose activity change, negative = growth inhibition, most hits filed as inhibitors; 15% of 420,000 active; AID 686978, 2013; further: potency means the concentration at half of the fitted maximal effect; nearly all actives have a fitted effect of over 55% in size
#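 No-CPT arm: Tdp1-/-;hTDP1 DT40 cells (400/well) plus compounds, incubated ≥48 hr at 37 °C. Readout CellTiter-Glo luminescence.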
# Gal4-VP16 FLuc = Gal4-VP16 reporter inhibition counter-screen; Drosophila S2 Gal4-VP16 UAS-luciferase, luminescence, 20 h; 3.5% of 310,000 active; Potency, µM (doses to about 53.6 µM), without a hit: top-dose activity, negative = inhibition, most hits filed as inhibitors;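 further: Gal4-VP16 expression switched on by copper sulfate through the metallothionein promoter; potency means the concentration at half of the fitted maximal effect; nearly all actives have a fitted effect of over 50% in size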
# * = called active by the depositor; u = inconclusive; x = no result shown; [ ] = dose if it differs, or a comment. Hits are enriched below; roughly 21% of the tested compounds scored in any of these assays. Unless noted, the call rests on the fitted dose curve; in most records, active means well fitted curve in the direction sought with a large enough effect; inconclusive means small, poorly fitted or top-dose-only effect, or another doubt; inactive means no such curve, though single readings can be large; an effect the other way counts as inactive or inconclusive. On the % scale 0 is the no-effect control and ±100 the full control effect.
SMILES,ELG1 DNA repair,TDP1 cell CPT,RORg inh,IL-1B inflam inh,DT40 TDP1 no CPT,Gal4-VP16 FLuc
CCOC(=O)C1(Cc2cccc(OC)c2)CCN(Cc2cccnc2)CC1,u,u,11µM*,11,29µM*,-18%
Fc1cccc(Cl)c1CSc1nnc(COc2cccc3cccnc23)o1,-12%,-22%,5%,-51*,-26%,-10%
CN(CC(=O)OCC(=O)NC1CCCC1)S(=O)(=O)c1ccc(Cl)cc1,0%,-10%,x,-11,22%,x
CCOC(=O)c1c2ccccc2[n+]([O-])n1[C@@H](C)C(N)=O,-1%,21µM*,x,27,-7%,x
Cn1cnc([N+](=O)[O-])c1Sc1ncnc2nc[nH]c12,0.21µM*,u,6%,-30,u,-6%
CCn1cc(C(=O)NCCc2ccc(OC)cc2)c(=O)c2ccc(C)nc21,-6%,u,-7%,7,23µM*,21%
CC(C)CNC(=O)CSc1ccc(Cl)cc1,u,-5%,-5%,15,10%,3%
Cc1cccc(C)c1OCCn1c(C2CC(=O)N(Cc3ccc(F)cc3)C2)nc2ccccc21 (stereo not given),x,u,x,x,18µM*,x
COc1ccc(-c2nc3ccc(C)cn3c2Nc2ccc3c(c2)OCO3)cc1,x,-15%,x,x,5%,x
Cc1ccc(SCCNC(=S)Nc2ccc(C)cc2C)cc1,-3%,1%,3.5µM*,0,3%,7.9µM*
CS(=O)(=O)NNC(=O)Cn1nnc(-c2ccc(OCc3ccccc3Cl)cc2)n1,x,-13%,x,-8,-15%,x
O=c1cnc2cnc(N3CCNCC3)nc2n1CCc1ccccc1,x,10%,-1%,x,-24%,-21%
CCOc1ccc(/C=C/C(O)=C2/C(=O)N(C)C3(C)CC2c2ccccc2O3)cc1OC (stereo not given),u,5.8µM*,u,-101*,8.2µM*,5%[10 µM]
C=CC[C@H](CC(=O)NCCO)C(=O)N[C@@H](COC(=O)[C@@H](CC=C)Cc1ccc(F)cc1)Cc1ccccc1,8%,21µM*,x,-7,u,x
O=C(C1CCN(S(=O)(=O)Cc2ccccc2)CC1)N1CCN(c2ccc(F)cc2)CC1,x,23µM*,x,x,u,x
Cc1c(C(=O)N2CC(C)OC(C)C2)sc2nc(-c3ccc(F)cc3)cn12 (stereo not given),-15%,u,u,19,18µM*,u
CCc1ccccc1N1CC(c2nc3ccccc3n2CCOc2ccc(Cl)c(C)c2)CC1=O (stereo not given),x,10µM*,x,x,21µM*,x
CC(=O)Nc1ccc(-c2ccnc3c2CC(C)(C(=O)Nc2ccc(C(C)C)cc2)O3)cc1 (stereo not given),x,23µM*,x,-84*,21µM*,x
Cc1c(C(=O)Nc2ccccc2F)sc2ncn(CC(=O)N3CCCCC3)c(=O)c12,3%,-25%,28%,1,2%,5%
CCOc1ccc(CNC(=O)CCS(=O)(=O)c2ccc3c(c2)NC(=O)CO3)cc1OC,9%,2%,-12%,0,24%,-2%
Cc1c(OC(C)C(=O)N2C[C@H]3C[C@@H](C2)c2cccc(=O)n2C3)ccc2c3c(c(=O)oc12)CCCC3 (stereo not given in full),0%,u,30%,-1,u,-1%
COc1ccc2c(CNCc3cccs3)c(C(=O)O)n(Cc3ccc(C)cc3)c2c1,x,-5%,x,x,-15%,x
O=c1ncn(-c2cccc(Cl)c2)c2ccccc12,x,-5%,x,8,-12%,x
CC1(C)Cc2c(c(-c3ccco3)nc3sc4c(NCC5CCCO5)ncnc4c23)CO1 (stereo not given),7.3µM*,18µM*,-9%,-6,21µM*,-19%
Cc1ccc(-c2cn(-c3ccccc3)c3[n+]2CCCS3)cc1,u,0.65µM*,0%,-63*,0.37µM*,11µM*
SMILES,ELG1 DNA repair,TDP1 cell CPT,RORg inh,IL-1B inflam inh,DT40 TDP1 no CPT,Gal4-VP16 FLuc
Cc1cccc(N2C(N)=NC(N)=NC23CCCCC3)c1,-10%,16µM*,-12%,15,12µM*,-1%
Clc1cc(-c2ccccc2)nc(-c2ccccc2)n1,x,u,x,-52*,-21%,x
COC(=O)c1ccc(C)c(NC(=O)CCn2[nH]c(=O)ccc2=O)c1,19%,-13%,x,11,-4%,x
Nc1ncnc2c1ncn2[C@@H]1O[C@H](C(=O)N2CCN(CC(=O)Nc3cccc4c3CNC4=O)CC2)[C@@H](O)[C@H]1O,x,x,-13%,x,x,-1%
N#C[C@H]1[C@H](c2ccccc2)[C@](C#N)(C(=O)c2ccccc2)[C@@H]2C=Cc3ccccc3N21,13µM*,x,24%,x,x,-10%
COc1ccc(-c2cc(C(=O)N3CCc4c(cnc(C)c4CNC(=O)c4ccsc4)C3)[nH]n2)cc1,x,-1%[9.04 µM],x,x,-2%,x
Cc1ccc2nc(SCc3nc(-c4ccccc4C)no3)[nH]c2c1,x,18µM*,x,x,13µM*,x
CN(C(=O)c1cc2c(s1)-c1ccccc1S(=O)(=O)C2)c1ccccc1,-24%,12µM*,12%,7,23µM*,24%
O=C(O)c1cccc(Nc2ccnc(Nc3cccc(C(=O)O)c3)n2)c1,23%,-6%,-6%,26,34%,-15%
CC(=O)N1N=C(c2ccccc2)CC1c1cn(Cc2ccccc2)c2ccccc12 (stereo not given),u,18µM*,u,-4,u,u
COC[C@H]1CCCN1[C@H]1CS(=O)(=O)N[C@@H]1COCc1ccccc1,x,2%,x,-12,1%,x
O=C1c2ccccc2C(=O)N1/N=C/c1ccc(O)c(O)c1O,-6%,4.1µM*,4%,-1,u,-9%
O=C(Cc1ccc(NC(=O)C2CCCN(C(=O)C3CCC3)C2)cc1)Nc1cccc(C(=O)N2CCCCC2)c1 (stereo not given),x,-9%,x,8,u,x
COc1cccc(N=NC2C(=O)N(C(N)=S)N=C2C)c1 (stereo not given),x,9%,x,x,-27%,x
CC(/C=N/NC(=O)c1ccc(Cn2cc([N+](=O)[O-])cn2)o1)=C\c1ccccc1,u,-17%,12%,-52*,-10%,1%
COc1cccc(CN2CCN(Cc3[nH]c4ccccc4c3C)CC2CCO)c1 (stereo not given),-11%,u,38%,-78*,u,-9%
CCN(CC)S(=O)(=O)c1ccc(N2CCN(C)CC2)c(NC(=O)CN2C(=O)NC3(CCCCC3)C2=O)c1,x,-7%,x,-16,-2%,x
COc1ccccc1C(O)c1ncc(-c2ccccc2C)[nH]1 (stereo not given),x,-11%,x,22,-17%,x
COc1ccc(C2C(Oc3ccccc3)C(=O)N2c2ccc(C)c(C)c2)cc1OC (stereo not given),x,u,x,-4,u,x
CC(C)(C)OC(=O)NCCCCCc1nnc(SCc2ccccc2F)o1,u,u,u,-51*,u,6%
